# Assay results reported in the supplement of paper PMC3484114.
# ± gives the standard deviation.
# Tested on: OVCAR-3-derived ovarian cancer stem-like cells (spheroids)
# Assay: cell growth relative to untreated control; higher = more growth (less inhibition)
# Conditions: 2.29 µM; 96 h
# Method in brief: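 Stem-like cells derived from OVCAR-3 spheroids were dissociated with trypsin and seeded at 50,000 cells/mL in stem cell medium in ultra-low attachment 96-well plates, then preincubated for 24 h. Each compound was added at 2.29 uM to 4 replicate wells and left for 96 h at 37°C, 5% CO2. Viability came from TOX8 resazurin fluorescence (ex 560/em 590 nm) read after 4 h. Percent growth was expressed relative to untreated wells, after blank subtraction and removal of outliers by the Grubbs test.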
row,SMILES,cell growth
1,CC(C)C(NC(=O)C(C(C)C)N(C)C)C(=O)N(C)C(C(=O)N1CCCC1C(=O)N1CCCC1C(=O)NCc1ccccc1)C(C)C (centres undefined),24.5 ± 8.1%
2,COC(=O)C1=C(C(=O)OC)SC2(S1)C(C(=O)OC)=C(C(=O)OC)Sc1c2ssc1=O,60.2 ± 8.6%
3,O=[Se](O)O.[Na+],112 ± 29%
4,COC1CC(CC2CCC(C)C(C(C)C(=O)O)O2)OC2(OC(C)(C3CCC(C)(C4OC(C5OC(O)(CO)C(C)CC5C)CC4C)O3)CC2C)C1C (centres undefined),64.5 ± 48%
5,C[C@H]1CCC/C=C/[C@@H]2C[C@H](O)C[C@H]2[C@H](O)/C=C/C(=O)O1,15 ± 2.5%
6,CC1Oc2cc3c(-c4c(O)cc(O)c5c(O)c6c(cc45)OC(C)C(C)C6=O)c(O)cc(O)c3c(O)c2C(=O)C1C (centres undefined),23.8 ± 48%
7,CC12CCC(O)CC1CCC1C2CCC2(C)C(C3=CC(=O)OC3)CCC12O (centres undefined),26.5 ± 3.1%
8,CC1=C[C@H]2O[C@@H]3[C@H](O)[C@@H](O)[C@@](C)([C@@]2(CO)CC1)[C@]31CO1,36 ± 10%
9,COc1ccc(NC2=NCCO2)c2c1CCCC2,98.5 ± 10%
10,C[n+]1ccc(-c2cc[n+](C)cc2)cc1,101 ± 11%
11,CC[C@@]1(O)C[C@H](O[C@H]2C[C@H](N(C)C)[C@H](O[C@H]3C[C@@H]4O[C@H]5CC(=O)[C@H](C)O[C@H]5O[C@@H]4[C@H](C)O3)[C@H](C)O2)c2c(cc3c(c2O)C(=O)c2c(O)ccc(O)c2C3=O)[C@H]1C(=O)OC,11 ± 3.4%
12,O=C1NC(=S)NC(=O)C1C(=O)Nc1ccccc1,23.7 ± 5.9%
13,C1CCNCC1.S=C(S)N1CCCCC1,36.2 ± 3.5%
14,C=C(C)C(=O)OC1CCC2(C)C(CCC3C2CCC2(C)C(c4ccc(=O)oc4)CC4OC432)C1 (centres undefined),92.2 ± 18%
15,CC1=C(N2CC2)C(=O)c2nc3n(c2C1=O)CCC3OC(=O)CCl (centres undefined),65.2 ± 6.7%
16,COC(=O)[C@@]12OC[C@]34[C@H]([C@@H](O)[C@@H]1O)[C@@]1(C)CC(=O)C(O)=C(C)[C@@H]1C[C@H]3OC(=O)[C@H](OC(=O)/C=C(\C)C(C)C)[C@@H]24,6.1 ± 4.4%
17,CC12C(=O)OC(=O)C1(C)C1CCC2O1 (centres undefined),91 ± 14%
18,C=Cc1cc(OC)c2c(c1)c(=O)oc1c2cc(OC)c2c(O)ccc(C3OC(C)C(O)C(C)(O)C3O)c21 (centres undefined),8.6 ± 6%
19,COc1cc2c(c3oc4cccc(O)c4c(=O)c13)[C@@H]1C=CO[C@@H]1O2,112 ± 22%
20,CC(=O)O[C@@H]1C[C@H]2O[C@@H]3C=C(C)CC[C@]3(C)[C@]1(C)[C@]21CO1,48.5 ± 11%
21,[O-][Cl+3]([O-])([O-])[O-].c1ccc(-c2csc3c4ccccc4c4ccccc4[n+]23)cc1,45.5 ± 12%
22,COC1CC(OC2CCC3(C=O)C4CCC5(C)C(C6=CC(=O)OC6)CCC5(O)C4CCC3(O)C2)OC(C)C1OC1OC(COC2OC(CO)C(O)C(O)C2O)C(O)C(O)C1O (centres undefined),63.1 ± 13%
23,[Cl][Cd][Cl],87.6 ± 51%
24,Oc1cccc2cccnc12,80.4 ± 14%
